Results on 40 compounds are retold here after PubChem BioAssay (NCI).

Values joined by “and” are separate entries in the source; they are usually repeats but may differ in a detail not shown here. Identical values can stand only once. The panel holds about 83,000 compounds, 20% with a hit somewhere; the sample as a whole holds those more often.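 The endpoint reported here, percent growth, reads 100 for growth as untreated, 0 for no net growth and -100 for all cells dead.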 A number with no mark means an inactive call. Active and inactive are the calls of the source.

This assay deals with A498 renal. Description: NCI-60 one-dose screen, 48 h (100 = growth as untreated, 0 = no growth, -100 = all killed). The settings on record: 10 µM unless noted. The method, then:
Growth inhibition of the A498 human tumor cell line is measured as a screen for anti-cancer activity. Cells are grown in 96 well plates and exposed to the test compound for 48 hours. Compounds are tested at a single concentration, which is 10^-5 M for most compounds. The reported endpoint is percent growth (GI% or GIPRCNT), where numbers from 0 - 100% represent growth inhibition, and numbers from -100% - 0 represent cell death. For example, a value of 40 represents 60% growth inhibition. A value of 0 means no net growth occurred over the course of the experiment. A value of -40 indicates 40% of cells at the beginning of the experiment died by the end of the experiment. A value of -100 means all cells are dead at the end of the experiment.
NCI-60 Human Tumor Cell Lines Screen was performed using the standard one-dose NCI protocol, which is described in more detail at https://dtp.cancer.gov/discovery_development/nci-60/default.htm.
Compounds with GIPRCNT values below 10 were considered active. Activity score was based on GIPRCNT using the following formula: […]
Score is 0 for GIPRCNT values of 100 or above, 50 for GIPRCNT values of 0, and 100 for GIPRCNT values of -100.
In the case of `CN1CCN(c2ccc(Nc3nc(NCCCNS(=O)(=O)c4ccc(Cl)cc4)c4sccc4n3)cc2)CC1`, the growth is 19.7%.
To `CCCCSC1=C(Cl)CN(c2ccc(Cl)cc2)C1=O` belongs 101%.
In the case of `Clc1ccc2c(N/N=C/c3c[nH]c4ccccc34)ccnc2c1`, the growth was -93.6% (active).
The result for `C#CCOc1ccc(/C=N/Nc2nc(-c3ccc(OC)cc3)cs2)cc1` reads 63%; that for `COc1ccc(/C=N/NC(=O)c2c(N)nn(C)c2Nc2ccccc2)cc1`, 33.1%.
To `COc1ccc2c(c1)c(/C=N/Nc1ccnc3cc(Cl)ccc13)cn2C` belongs -90% (active); to `CC(=O)N1N=C(c2cc3ccccc3oc2=O)CC1c1cn(-c2ccccc2)nc1-c1ccc(C)cc1` (stereo not given), 101%; to `COc1ccc([C@H]2C(=O)N(c3cc(OC)c(OC)c(OC)c3)[C@@H]2c2ccc(OC)c(O)c2)cc1`, -29.9% (active).
As to `Cc1ccc(/C(N)=N/C(N)=N/c2nc3ccccc3s2)cc1`, the growth is 121%.
As to `Cc1ccc(S(=O)(=O)c2nc(-c3ccc(F)cc3)oc2S(C)(=O)=O)cc1`, the growth was 102%.
The result for `Cc1ccccc1Nc1nc(SC(C)C)nc(-c2ccccc2)c1C#N` reads 53.5%; that for `O=C(Nc1ccccc1)Nc1nc2ccc([N+](=O)[O-])cc2[nH]1`, 11.1%; that for `CCOC(=O)Nc1ccc2c(ccn2C(=O)c2cccc(F)c2)c1`, -6.19% (active).
The result for `O=[N+]([O-])c1ccc(NC(=S)NNC(=S)Nc2ccc(F)cc2)cc1` reads 81.4%; that for `O=C(N/N=C\c1ccc([N+](=O)[O-])cc1)c1ccc2nc(-c3ccc(Br)cc3)[nH]c2c1`, 21.4%; that for `CCOC(=O)c1c(NC(=O)c2ccc(C(F)(F)F)cc2)sc2c3c(ccc12)OCN(C)C3`, 89.1%.
In the case of `Cc1ccsc1[C@H]1c2[nH]c3ccccc3c2C[C@H]2C(=O)N(CCCCCCC(=O)NO)CC(=O)N12`, the growth was 109%.
The result for `Cn1cc(-c2nnc(N)nc2-c2c[nH]c3ccc(Br)cc23)c2cc(Br)ccc21` reads 93.6%.
The result for `CCCCCCCCCC(=O)NC(C)(C)C(=O)N1CCC[C@H]1C(=O)N[C@@H](CC(C)C)C(=O)N[C@@](C)(CC)C(=O)N[C@@H](CCC(N)=O)C(=O)N[C@H](CCC(N)=O)C(=O)NC(C)(C)C(=O)NC(C)(C)C(=O)N[C@@H](CCC(N)=O)C(=O)N[C@H](CC(C)C)C(=O)N[C@H](CO)CC(C)C` reads -91.3% (active) and -31.5% (active); that for `Nc1nc(=O)n([C@H]2C[C@H](O)[C@@H](CO)O2)cc1C=O`, 121%; that for `O=S(=O)(Oc1ccc(-c2cn3ccsc3n2)cc1)c1cccc(C(F)(F)F)c1`, 86.8%.
Take `O=C1[C@H]2Cc3c([nH]c4ccccc34)[C@H](c3ccc(Br)cc3)N2C(=O)CN1C1CCN(CC2CCCCC2)CC1`: the growth was 79.3%.
The result for `CCCN1C=C/C(=C\C(=O)n2ccc3ccccc32)c2ccccc21` reads 92.9%.
As to `O=C(Nc1ccc(N2CCOCC2)cc1)Nc1ccc2c(ccn2C(=O)c2cccc(F)c2)c1`, the growth is 87.7%.
For the compound `CNC(=O)c1cc(Oc2ccc3c(c2)sc2nc(-c4ccc(N(C)C)cc4)cn23)ccn1`, the growth was 7.34% (active).
To `O=C1[C@@H]2Cc3c([nH]c4ccccc34)[C@@H](c3ccc(Cl)cc3)N2C(=O)CN1C1CCN(Cc2ccccc2)CC1` belongs 76.1%; to `CN1CCN(CCNc2nc(-c3cccc(NS(=O)(=O)c4cccc5c(N(C)C)cccc45)c3)cs2)CC1`, 67.5%.
The result for `Cc1ccc2c(n1)C(=O)C(Cl)=C(Nc1cc(C(F)(F)F)cc(C(F)(F)F)c1)C2=O` reads 80.4%.
Consider `CN1CCN(c2ccc(Nc3nc(NCCCNS(=O)(=O)c4ccccc4)c4sccc4n3)cc2)CC1`, for which the growth was 131%.
Consider `CN1CCN(c2ccc(Nc3nc(NCCCNS(=O)(=O)c4ccc(C(F)(F)F)cc4)c4sccc4n3)cc2)CC1`, for which the growth was -87% (active).
Take `COc1ccc(NC2=C(Br)C(=O)C(C)=C(C)C2=O)cc1OC`: the growth was 95%.
The result for `NC1=NC2(CCCC2)N(c2ccc(S(=O)(=O)Nc3nccs3)cc2)C(N)=N1` reads 120%.
To `CCN(CC)S(=O)(=O)c1ccc(-c2nc(C(Cl)Cl)nc3cc(C)nn23)cc1` belongs 74.8%; to `CS(=O)(=O)c1ccc(/C(=N/N=C(N)N)c2ccc(Cl)cc2)cc1`, 76.9%; to `N#Cc1c(-c2cccs2)c(C#N)c(=O)n(Cc2nc3ccccc3[nH]2)c1N`, 118%.
The result for `COc1ccc2c(c1)c(-c1nn3cc(-c4ccncc4)nc3s1)cn2C` reads 83.7%; that for `CC1=C(C)C(=O)C(Nc2ccc(C)cc2)=C(Br)C1=O`, 97.2%.
Consider `Cn1cc(C2=C(c3coc4cc(Br)ccc34)C(=O)NC2=O)c2ccccc21`, for which the growth is 79.8%.
Take `Cc1cc(=O)[nH]c(O)c1C#N`: the growth is 104%.
The result for `CN1CCN(Cc2ccc(NC(=O)c3cncc(C#Cc4cnc5ccc(OCC6COC6)nn45)c3)cc2C(F)(F)F)CC1` reads -93.7% (active).
